Screening data as filed in PubChem.
Most compounds without a hit are left out; they make up all but 11% or so of the library.
KDM4E inh: JMJD2E (human) inhibition | B2RXH2 | JMJD2E catalytic domain, FDH-coupled NADH fluorescence (FDH is formaldehyde dehydrogenase) | Potency, µM (series often up to 57.1 µM), without a hit: top-dose activity change, negative = inhibition, most hits filed as inhibitors | 230,000 compounds, 1.6% hits;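 further: potency means the concentration at half of the fitted maximal effect; 0% = wells with enzyme and -100% = buffer wells without enzyme; nearly all actives have a fitted effect of over 50% in size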
Target sequence (B2RXH2 1-337 limits assumed): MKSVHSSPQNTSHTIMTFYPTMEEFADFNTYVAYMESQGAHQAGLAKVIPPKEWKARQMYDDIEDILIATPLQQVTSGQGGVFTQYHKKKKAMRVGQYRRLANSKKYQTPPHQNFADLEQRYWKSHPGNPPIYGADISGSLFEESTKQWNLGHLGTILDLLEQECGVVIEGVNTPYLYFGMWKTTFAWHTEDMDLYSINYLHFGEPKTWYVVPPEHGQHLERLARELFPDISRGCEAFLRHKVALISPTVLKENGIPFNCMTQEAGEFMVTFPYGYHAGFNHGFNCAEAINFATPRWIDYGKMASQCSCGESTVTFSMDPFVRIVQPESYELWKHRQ
HPGD block: blocks human HPGD enzyme activity | P15428 | purified HPGD, NADH fluorescence kinetic, PGE2 substrate | Potency, µM, for inactives: top-dose activity change, negative = inhibition, actives largely listed as inhibitors | 150,000 compounds, 4.3% hits; further: potency means the concentration at half of the fitted maximal effect
Target sequence (P15428 whole entry, looked up): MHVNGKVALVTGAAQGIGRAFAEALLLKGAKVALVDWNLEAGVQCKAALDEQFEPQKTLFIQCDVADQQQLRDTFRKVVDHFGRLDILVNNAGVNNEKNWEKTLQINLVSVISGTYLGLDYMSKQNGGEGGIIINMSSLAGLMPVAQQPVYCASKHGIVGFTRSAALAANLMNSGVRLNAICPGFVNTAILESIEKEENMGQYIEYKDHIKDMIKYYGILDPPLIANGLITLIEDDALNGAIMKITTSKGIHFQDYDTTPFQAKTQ
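NADH formation kinetics: reaction with 30 uM PGE2 and 1 mM NAD+ (final), 20 nM enzyme, Tris-HCl pH 8 with Tween 20, after 15 min compound preincubation at room temperature. Fluorescence change, last versus first of five reads.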
PNC inhibitor: perinucleolar compartment assembly inhibition; PC3M PTB-GFP, PNC prevalence imaging, 16 h; stronger effect = lower value; activity change (PNC), negative = inhibition, % at 10 µM; 140,000 compounds, 3.1% hits; AID 2417;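 active means readout at or below -70, meaning at least 70% loss of cells showing the perinucleolar compartment, a nuclear body marking cancer cells; inconclusive means readout between -30 and a set limit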;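 further: plate controls were DMSO wells for no effect and camptothecin positive control wells for full effect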
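Compounds are pinned in duplicate onto adhered PC3M cells stably expressing GFP-tagged PTB and incubated 16 h at 37 C. Cells are then fixed, nuclei stained with Hoechst, and PNC-positive cells counted.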
ALDH1A1 inh: inhibitors of human aldehyde dehydrogenase 1A1 | 220,000 compounds, 7.3% hits | Purified ALDH1A1, NADH fluorescence, propionaldehyde substrate | AID 1030 | Potency, µM (series often up to 75.3 µM), for inactives: at the highest dose activity, negative = inhibition, usual class: inhibitors;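 further: potency means the concentration at half of the fitted maximal effect; plate controls were no enzyme wells and a reference inhibitor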
* hit, by the source's call; u = inconclusive; x = no result shown; [ ] = remark or other dose. Unless noted, the call rests on the fitted dose curve; in most records, active means well fitted inhibition curve with a large enough effect (not every such curve was filed as active); inconclusive means small, poorly fitted or top-dose-only effect, or another doubt; inactive means no such curve, though single readings can be large or run the other way. Unless noted, on the % scale 0 is the no-effect control and ±100 the full control effect.

SMILES | KDM4E inh | HPGD block | PNC inhibitor | ALDH1A1 inh
COc1ccc(C2Nc3ccccc3C(=O)N2c2ccc(C)cc2)cc1Cn1cc([N+](=O)[O-])cn1 (stereo unspecified) | 2% | -19% | 14 | 28µM*
CC(=O)Nc1nc(-c2cc([N+](=O)[O-])cs2)cs1 | 0% | x | x | 3%
Cc1cc(C(=O)COc2ccccc2Cl)c(C)n1-c1ccc2c(c1)OCO2 | 0% | u | -106* | -6%
CCOc1cc(/C=N/NC(=O)CSc2nncn2C)ccc1OCc1ccccc1 | 6% | -18% | -96* | -6%
CCOC(=O)c1cc(C)sc1/N=C/C1C(=O)CC(C)(C)CC1=O | 11% | -2% | u | 13µM*
O=C1NC(=S)S/C1=C/c1ccc(N2CCOCC2)o1 | -4% | 7.9µM* | -14 | 8%
Cc1cc2cc(CNC(=O)COc3ccccc3)ccc2n1C | -1% | x | x | x
CC(C)(C)S(=O)(=O)/C(C#N)=C/c1sccc1C1OCCO1 | -14% | x | x | 7.9µM*
O=C(CSc1nc2ccccc2o1)N/N=C/c1ccc(O)c(O)c1 | 11µM* | x | x | x
CCCCOc1ccc(/C=C/C(=O)OCC(=O)NC(=O)NCC(C)C)cc1OCC | 3% | u | -112* | u
COCCN1C(=O)N[C@@H](c2cccc(F)c2)C(C(=O)OC)=C1C | 18%[11.4 µM] | -7% | x | 15%[13.5 µM]
CC#CCN1c2ccccc2[C@]23C[C@@H](C(=O)OC)N(S(=O)(=O)c4ccc(OC)cc4)C2=NC(C(=O)OC)=C(C(=O)OC)[C@H]13 | 2%[11.4 µM] | -1% | x | -8%[13.5 µM]
CCNc1ccc(C(=O)NN=C2CCCC2)cc1[N+](=O)[O-] | 17% | x | x | 2.2µM*
O=C(COCC(=O)NCc1ccccc1)NCc1ccccc1 | -2% | x | x | 5%
COc1ccc(CN2CCNC(=O)C2CC(=O)N2CCc3ccccc3C2)c(OC)c1 (stereo unspecified) | -8% | x | x | -12%
O=C(O)c1c(Cl)c(Cl)c(Cl)c(Cl)c1C(=O)Nc1ccc2cn[nH]c2c1 | x | -8% | x | 9%[13.5 µM]
CSc1nc(N)nc(SCC(=O)C(C)(C)C)c1C#N | 7% | 13µM* | 17 | u
COc1ccccc1CNC(=O)Cn1cccc1 | 3% | 16µM* | u | 5%
O=C(Nc1cccnc1)c1ccc(COc2cc(Cl)ccc2Cl)o1 | 6% | u | -14 | 8%
CC(=O)c1c(NCCc2ccccc2)nc(=S)n(-c2ccccc2)c1C | -3% | x | x | -6%
O=C1S/C(=C\C=C\c2ccco2)C(=O)N1c1ccccc1 | u | -9% | 43 | 20µM*
CN1COc2ccc3ccccc3c2C1 | 14µM* | x | x | -5%
CN(C)/C=N/c1cnc(C(=O)c2ccc(Cl)cc2)n1C | 0% | 16µM* | 9 | -1%
COC(=O)C1CSC(C(=O)OC)N1C(=O)CN1CCN(c2ccccc2)CC1 (stereo unspecified) | -5% | x | x | 6%
Cn1cc(-c2nc3cnc(Oc4ccccc4)nc3n(CCC#N)c2=O)c2ccccc21 | x | -1% | x | -4%
SMILES | KDM4E inh | HPGD block | PNC inhibitor | ALDH1A1 inh
COc1ccc(C2=CSC3=C(C(=O)c4cccc(S(=O)(=O)N(C)C)c4)CCN23)cc1 | 6% | -17% | u | 2µM*
CCN(CC)S(=O)(=O)c1ccc(N2CCCC2)c(NC(=O)c2ccncc2)c1 | -17% | x | x | 16µM*
CS(=O)(=O)NCCSc1cc(C(F)(F)F)nc2ccccc12 | -11% | x | x | x
Cc1c(N)cccc1-c1nc2ccccc2[nH]1 | 3% | u | -15 | -4%
S=c1[nH]nc(Cc2ccccc2)n1-c1cccc2ccccc12 | 3% | 16µM* | 14 | u
S=C(NC1CCCCC1)N1CCC([C@H]2C=NC=N2)CC1 | -2%[25.5 µM] | 1% | x | -3%[20.9 µM]
Cc1ccc(S(=O)(=O)/C(=C\N(C)C)c2cnc(Cl)s2)cc1 | -8% | x | x | -2%
COC(=O)c1sccc1N/N=C/c1cccc(OC)c1O | 2% | -22% | -116* | 3%
CC(=O)CC(=O)[C@@]1(O)CC[C@@H]2[C@@H]3C=C(C)C4=CC(=O)CC[C@@H]4[C@H]3CC[C@]21C | -3%[25.5 µM] | -7% | x | 3%[20.9 µM]
Cc1c(Cl)c(C(=O)NC2CCCC2)nn1C | -7% | 35µM* | 17 | 0%
CC(NC(=S)Nc1ccc(S(=O)(=O)N2CCOCC2)cc1)C1CC2CCC1C2 (stereo unspecified) | 2% | -6% | 11 | 20µM*
COc1ccc(C2CC(=O)N3CN(c4ccccc4F)CSC3=C2C#N)cc1OC (stereo unspecified) | 28µM* | u | 16 | 7.1µM*
C[C@@H](C(=O)Nc1ccc2ccccc2c1)[C@@H]1C[C@@]1(C)[C@@H](NC(=O)c1ccncc1Cl)c1ccccc1 | -6% | -12% | x | 0%
COc1ccc(C2CC(=O)N3CN(Cc4ccco4)CSC3=C2C#N)cc1 (stereo unspecified) | -28% | 13µM* | 13 | 10µM*
Cc1ccc(CC(=O)Nc2nc3c(s2)CCCC3)cc1 | -3% | -11% | -100* | -3%
O=C(O)C1C2C=CC(O2)C1C(=O)NCc1ccc(Cl)cc1 (stereo unspecified) | -1% | 6% | -131* | 3%
CCOC(=O)c1c(-c2ccc(F)cc2)csc1NC(=O)CCN1CCOCC1 | 25µM* | x | 17 | u
CC1CC(C)CN(C(=O)CSc2nc(N)cc(=O)[nH]2)C1 (stereo unspecified) | 7% | x | x | -2%
O=C(NC1CCCCCCC1)c1ccc(CNc2c(N3CCOCC3)c(=O)c2=O)cc1 | 2% | 18µM* | -26 | u
CCN(CC)C(=O)c1sc(NC(=O)c2ccncc2)c(C(=O)OC)c1C | -8% | 22µM* | u | 14µM*
CC(=O)N1C(=O)N(C(C)=O)C2C1N(C)C(=O)N2C(C)=O (stereo unspecified) | -1% | x | x | 14%
Nc1cc(=O)[nH]c(SCC(=O)N2CCCCC2)n1 | -3% | x | x | -10%
S=C(Nc1ccc(N2CCOCC2)cc1)Nc1ccc2nc(-c3ccco3)c(-c3ccco3)nc2c1 | u | u | -21 | 7.1µM*
NNC(=O)/C(=N/Nc1ccccc1)S(=O)(=O)c1ccc(Cl)cc1 | 9% | -18% | u | 13µM*
O=C(CCC(=O)OCC(=O)c1ccc([N+](=O)[O-])cc1)NC1CCCCC1 | 3% | -20% | 29 | 2.8µM*
SMILES | KDM4E inh | HPGD block | PNC inhibitor | ALDH1A1 inh
CN1CCN(c2nc3c(c(=O)[nH]c(=O)n3C)n2CCCSc2nnnn2-c2ccccc2)CC1 | -8% | x | x | 22µM*
C1CNCCN1 | 1% | -2% | x | 0%
CC(C)CN1CCCC2(CCN(C(=O)c3ccco3)CC2)C1 | x | -3% | x | u
N#C/C(=C\c1ccc(O)c([N+](=O)[O-])c1)C(=O)NCc1ccccc1 | -1% | x | x | -11%
COc1ccc(CCNC(=O)CSc2nnnn2-c2ccccc2OC)cc1OC | -1% | -10% | 25 | 0.28µM*
Cc1ccsc1C(=O)NC(C)c1ccc2c(c1)OCO2 (stereo unspecified) | 6% | -8% | -119* | 10%
O=C(O)CCN1C(=O)/C(=C/c2ccc(-c3nc4ccccc4s3)o2)SC1=S | -12% | 13µM* | -14 | 3.5µM*
